# Experimental data taken from PubChem BioAssay (NCI).
# “And” between values parts separate entries of the source, which are not always exact repeats. Equal entries are not always repeated. This is part of a sample that, as a whole, favours compounds with a hit. Of some 83,000 tested, about 20% had one in any assay.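 Single-concentration screen, 48 h exposure, 96-well plates. Endpoint: percent growth. Below 10 = active.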 The source made the active and inactive calls.
# Tested on: MDA-MB-468 breast
# Assay: NCI-60 one-dose screen, 48 h (100 = growth as untreated, 0 = no growth, -100 = all killed)
# Conditions: 10 µM unless noted
row,SMILES,growth
1,COC(=O)c1cc(-c2ccc(S(C)(=O)=O)cc2)[nH]c1N/N=C/c1c(Cl)cccc1Cl,15.7% (inactive)
2,CN(C)/C(N)=N/N=C(\c1ccccc1)c1ccccn1,95.8% (inactive)
3,Fc1ccc([I+]c2ccc(F)cc2)cc1,30% (inactive)
4,COc1nc2c(c(=O)n1C)CN(Cc1ccccc1)C=N2,97.6% (inactive)
5,Nc1c(Br)cc2c(c1Br)Cc1cc([N+](=O)[O-])ccc1-2,-54.8% (active)
6,CNC(=O)c1cc(Oc2ccc(NC(=O)Nc3ccc(Cl)c(C(C)(C)C)c3)c(F)c2)ccn1,7.76% (active)
7,O=C1OC(c2ccc(-c3ccccc3)cc2)=C/C1=C/c1c(Cl)cccc1Cl,90.8% (inactive)
8,CNCc1cccc2c1OCCOCCOCCN(C)S(=O)(=O)c1ccc(cc1)-c1cnc(N)c(n1)C(=O)N2,68.5% (inactive)
9,CCN1C(=O)N(CC)C2Nn3c(s/c(=C\c4ccc(OC)cc4)c3=O)=NC21 (stereo not given),14.1% (inactive)
10,c1ccc(-c2c(-c3ccccc3)[n+](Cc3ccc4ccccc4c3)c(-c3ccc(-c4nc5ccccc5s4)cc3)n2Cc2ccc3ccccc3c2)cc1,-77.8% (active)
11,COC(=O)CCC1=C(C)C(C)=N/C1=C\c1[nH]c(-c2ccc[nH]2)cc1OC,35% (inactive)
12,N#Cc1c(N2CCNCC2)nc2sc3cc(Cl)c(Cl)cc3n2c1=N,90.2% (inactive)
13,Cc1[nH]c(-c2ccc3cc[nH]c3c2)c2c1C(=O)CCCC2,15.8% (inactive)
14,FC(F)(F)c1cc(CNc2nc(Cl)ncc2Br)cc(C(F)(F)F)c1,64.7% (inactive)
15,C=CCn1c(SCC(=O)Nc2ccc(C(=O)/C=C/c3ccc(Cl)cc3)cc2)nnc1-c1ccccc1,101% (inactive)
16,NC(=S)N/N=C/C(=O)O,37.7% (inactive)
17,O=C1/C(=C/c2ccccc2)Oc2ccc(O)c(I)c21,104% (inactive)
18,Cc1ccc(=O)[nH]n1,103% (inactive) and 104% (inactive)
19,COc1cc(/C(=C2/O[C@@H]([C@H]3COC(C)(C)O3)[C@H]3OC(C)(C)O[C@@H]23)c2ccc3c(c2)OCO3)cc(OC)c1OC,69.6% (inactive)
20,O=C1C(Cl)=C(N/N=c2/[nH][nH]/c(=N/NC3=C(Cl)C(=O)c4ccccc4C3=O)c3ccccc23)C(=O)c2ccccc21,62.9% (inactive)

row,SMILES,growth
1,Cc1nc2sc(C(=O)Nc3cccc(Cl)c3C)c(N)c2cc1C(O)c1ccccc1 (stereo not given),18.5% (inactive)
2,CCn1c(O)c(/C=N/NC(=O)C(C)c2ccc(CC(C)C)cc2)sc1=S (stereo not given),6.34% (active)
3,CCCCCCCCCCCCCCCC(=O)OC1[C@@H](OC(=O)CCCCCCCCCCCCCCC)[C@@H](C(=O)N[C@@H](CCCCN)C(=O)OC)O[C@H]1n1cnc2c(=O)[nH]c(NC(=O)C(C)C)nc21 (stereo not given in full),83.1% (inactive)
4,CCOC(=O)C/C(C)=N\NC(=O)c1ccncc1,110% (inactive)
5,COc1cccc(NCc2nnc(Nc3ccc(Cl)cc3)c3ccccc23)c1,-21.9% (active)
6,O=S(O)c1cc(Cl)cc(Cl)c1OCc1ccccc1,84% (inactive)
7,CS(=O)(=O)c1ccc(-c2cnc3ccc(-c4cccc(S(C)(=O)=O)c4)nn23)cc1,6.54% (active)
8,Cc1nc2ccccc2c(/C=C/c2ccc(C(F)(F)F)cc2)c1C(=O)/C=C/c1ccccc1,-51% (active)
9,O=C(N/N=C/c1ccc(Cl)cc1)c1ccc(NC(=O)c2ccccn2)cc1,78.2% (inactive)
10,CCCCCCCC/C=C\CCCCCCCCOc1ccccc1CC(=O)NCC[N+]1(C)CCCCC1,-9.98% (active)
11,CN1CCN(CCCOc2ccc3nc(Nc4cc(Cl)cc(Cl)c4)ccc3c2)CC1,-74.4% (active)
12,Cc1cc(N2CCCC2)nc(NC2CCCC(Nc3ccnc4cc(Cl)ccc34)C2)n1 (stereo not given),-56.1% (active)
13,COc1cccc(CCC2CCCN(c3cc(C)nc(N)n3)C2)c1 (stereo not given),26.1% (inactive)
14,CCOc1ccc(NC2=C(Cl)C(=O)c3nc(C)ccc3C2=O)cc1,-95.2% (active)
15,CC(C)CCc1nc2ccc(NCc3ccc(OCCN4CCC(C)CC4)cc3)cc2[nH]1,65.6% (inactive)
16,Cc1c(C(=O)Nc2ccccc2F)sc2c(=O)[nH]cnc12,106% (inactive)
17,O=C1NC(=O)C(CC(=O)n2c(-c3ccccc3)nc3ccccc32)C(=O)N1,98.3% (inactive)
18,Fc1ccc(-c2nc(-c3ccc(-c4nc5ccc(F)cc5[nH]4)cc3)no2)cc1,56.2% (inactive)
19,COc1ccc(-c2cc(-c3cc(OC)ccc3OC)nc(N)c2C#N)cc1,70.2% (inactive)
20,Cc1nc2cnc(N)c(C#Cc3cncc(C(=O)Nc4ccc(Cl)c(C(F)(F)F)c4)c3)c2nc1C,72.6% (inactive)
